Many of the other results were omitted from the sample, so hits are more common in it than they were.
VCAM1 TNFa pot – enhances TNF alpha induced VCAM1 expression in HUVEC | hit rate 0.19% among 93,000 | HUVEC TNFa-stimulated VCAM-1 immunofluorescence, high-content imaging; scaled per plate to unstimulated/TNFa-only wells | AID 808 | activation, % at 2 µM;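 active means activation above the screen mean plus 3 SD, with well images confirming the hit on visual review, cut at about 28% in these data, passing the limit was not always enough; inconclusive means activation above that limit but images do not confirm it; inactive means activation not above that limit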;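 further: signal is the number of cytoplasmic VCAM-1 stained grains per positive cell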
VCAM1 pot confirm – enhancers of VCAM1 induction in HUVEC – imaging, triplicate retest, confirmation | 230 tested, under 10 active | shares compounds with VCAM1 TNFa pot | HUVEC TNFa-stimulated VCAM-1 immunofluorescence imaging | activation, % at 2 µM;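 active means activation above 30% in triplicate retests at 2 µM, then confirmed by visual review of the well images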;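 further: scaled per plate between unstimulated and TNFa-stimulated DMSO control wells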
Numbers without * were called inactive; ? = inconclusive.

SMILES	VCAM1 TNFa pot	others
CCOC(=O)CSc1nc(-c2ccccc2)nc2c1oc1ccccc12	-4
CC(=O)Nc1cc(C(=O)N2CCN(C)CC2)ccc1Sc1ccc(C)cc1	-8
CCOC(=O)c1nn(-c2ccccc2C)c2nc(CC(C)C)c(C#N)c(=O)n12	-6
Cn1c(CN2CCOCC2)nnc1SCC(=O)Nc1nccs1	-11
CCc1ccc2nc(-c3cccc(C)c3)nc(SCC(=O)NCC3CCCO3)c2c1 (stereo unspecified)	-4
CCCCCCc1cc2cc(C(=O)NCc3ccccc3)c(=N)oc2cc1O	51*	VCAM1 pot confirm=-6
Cc1cc(C(=O)OCC(=O)NC2CCCCC2)c(C)o1	-16
Cc1c(NC(=O)c2cc3nc(-c4ccc(Br)cc4)cc(C(F)(F)F)n3n2)c(=O)n(-c2ccccc2)n1C	5
CCCSc1ncnc2c1oc1ccccc12	2
CCn1c2ccccc2c2cc(C3N=C(N)Nc4nc5ccccc5n43)ccc21 (stereo unspecified)	54*	VCAM1 pot confirm=-9
Cc1nc(CS(=O)c2ccccc2)cc(N2CCOCC2)n1 (stereo unspecified)	-16
COC(=O)CSC1=C(C#N)C(c2ccc(F)cc2)CC(=O)N1 (stereo unspecified)	32*	VCAM1 pot confirm=-17
Cc1ccccc1OC(=O)n1c(=S)oc2cc(Cl)ccc21	-7
O=C(CN1CCC(c2nc3ccccc3[nH]2)CC1)NCc1ccc2c(c1)OCO2	1
CCOc1ccc(-c2nnn(CC(=O)NCc3ccc4c(c3)OCO4)n2)cc1	4
Cc1cccc(-n2c(SCc3cc(=O)n4c(C)cccc4n3)nc3[nH]ncc3c2=O)c1	0
COc1ccc(-n2cnnc2SCCC#N)cc1	?	VCAM1 pot confirm=-8
Cc1ccc(S(=O)(=O)NC(C)C(=O)Nc2ccc(C(N)=O)cc2)cc1 (stereo unspecified)	0
COC(=O)COc1ccc(=O)n(-c2ccccc2)n1	-73
CC(C)(C)c1ccc(-c2nnc(SCCC#N)n2C2CCCC2)cc1	5
CCOc1ccc(OCC)c(S(=O)(=O)N2CCCCC2C)c1 (stereo unspecified)	-3
O=C(Oc1csc(=S)n1C(=O)c1ccccc1)c1ccccc1	-98
COc1cc(C(=O)COC(=O)CNC(=O)C2CCCCC2)cc(OC)c1OC	4
CCc1ccc(OCC(=O)NCc2ccco2)c(Br)c1	-7
N#Cc1c(NC(=O)CCC(=O)O)sc2c1CCCC2	?	VCAM1 pot confirm=-13
SMILES	VCAM1 TNFa pot	others
Cc1nc(CC(=O)O)c(-c2ccccc2)s1	-5
CCc1nc(C)cn1S(=O)(=O)c1cc(C)c(OC)c(C)c1C	-8
c1ccc(SCc2nc3ccccc3[nH]2)nc1	13
COC(=O)c1ccc(C)c(NS(=O)(=O)c2ccc(OC)cc2)c1	32*	VCAM1 pot confirm=-59
CCOCCCN1CC(C(=O)NCCc2ccc(C)cc2)CC1=O (stereo unspecified)	2
C/C(Sc1nnc(Cc2ccccc2)o1)=C(/O)c1ccccc1	6
Nc1nnc(SCCOc2ccc(Br)cc2)s1	2
CC(=O)c1c(OC(=O)c2ccccc2)c2ccccc2n1C	-6
Cc1cccc(-c2nnc(-c3cccc(NC(=O)Cc4cccs4)c3)o2)c1	-4
CCCCOCCCNC(=O)c1cccs1	-90
O=C(CCN1CCc2ccccc21)c1ccc2c(c1)OCCO2	67*	VCAM1 pot confirm=0
Cc1cc(NCCN(C)C)n2nc(-c3cccs3)cc2n1	41*	VCAM1 pot confirm=-10
Cn1c(SCC(=O)CC(=O)Nc2ccccc2)nnc1-c1ccc(O)cc1	-8
CCOc1ccc(/C(O)=C2/C(=O)C(=O)N(c3nc(C)c(C)s3)C2c2ccco2)cc1 (stereo unspecified)	10
CC1(CC(=O)O)C(=O)N=C2C=CC=CN21 (stereo unspecified)	8
COC(=O)c1ccc(C)c(NC(=O)C2COc3ccccc3O2)c1 (stereo unspecified)	-7
COCCn1nnnc1CN(CCCN1CCOCC1)Cc1cc2c(C)ccc(C)c2[nH]c1=O	-4
O=c1oc(-c2cccs2)nc2sc3c(c12)CCCCC3	37*
CCNc1nc(NC(C)C)nc(Oc2ccc(OCCOc3ccc(C)cc3)nn2)n1	38*	VCAM1 pot confirm=2
O=C1C=C(O)CC(c2ccc(Cl)c(Cl)c2)C1 (stereo unspecified)	?	VCAM1 pot confirm=-1
CCn1c(=O)c2c(cnn2C)c2ccccc21	-13
CC1OC(Nc2cccc3ccccc23)C(O)C(O)C1O (stereo unspecified)	?	VCAM1 pot confirm=0
COc1ccc(Cl)cc1NC(=O)COc1cccc(-n2cnnn2)c1	?	VCAM1 pot confirm=7
COc1ccc(C(=O)c2ccc(N3CCN(C4CC(=O)NC4=O)CC3)cc2)cc1F (stereo unspecified)	-7
COc1ccc(Br)cc1-c1noc(-c2ccccc2)n1	2
SMILES	VCAM1 TNFa pot	others
Oc1ccc(-n2cnnn2)cc1	-5
CN(C)CCCN1C(=O)CSC1c1ccccc1 (stereo unspecified)	-7
O=C(Cn1cc(C(=O)c2ccco2)c2ccccc21)NCc1ccco1	-10
O=C(NCc1ccccc1)C1CCCN(C(=O)Nc2ccccc2)C1 (stereo unspecified)	-3
NC(=O)c1cccc(S(=O)(=O)N2CC(c3ccccc3)CC2=O)c1 (stereo unspecified)	-1
O=C(CCS(=O)(=O)c1ccc(Br)s1)NCc1ccc2c(c1)OCO2	7
CCOC(=O)c1cnn(-c2ccccc2)c1-n1cccc1C(=O)C(=O)Nc1ccc(OC)cc1	11
S=C(NN=C1CCCCCC1)Nc1ccc(Cl)cc1	35*	VCAM1 pot confirm=-25
CSc1nc(C)cc(OCC#N)n1	10
COc1cccc(N2CCN(Cc3nc(N)nc(N4CCCc5ccccc54)n3)CC2)c1	24
COc1cc(C2CC(=O)C=C(O)C2)cc(OC)c1OC (stereo unspecified)	16
Cc1c(NC(=O)N(C)C)c(=O)n(-c2ccccc2)n1C	1
Cc1[nH]n(-c2ccc([N+](=O)[O-])cc2)c(=O)c1N=Nc1nc2ccccc2s1	-52
O=C(COC(=O)CCS(=O)(=O)c1ccc(Cl)cc1)NC1CCCCC1	54*	VCAM1 pot confirm=-14
CNc1nc(Oc2ccc(=O)n(C)n2)nc(N2CCOCC2)n1	9
COC(=O)c1cnn(C(=O)c2cc(OC)ccc2Br)c1N	1
Cc1ccc(-n2nnc3c(SCC(=O)N4CCN(c5ccccc5)CC4)ncnc32)cc1	-92
Cc1ccccc1/C(N)=N/OC(=O)/C=C/c1ccccc1	38*	VCAM1 pot confirm=-13
Cc1cccc(C2CC(c3ccc(Br)cc3)Nc3nc(N)nn32)c1 (stereo unspecified)	2
CCOc1ccc(NC(=O)C23CC4CC(C2)CC(c2ccccc2)(C4)C3)cc1	1
COC(=O)c1nc2nc(C)cc(=O)n2[nH]1	-7
O=C1O/C(=C/C(=O)N2CCOCC2)c2ccccc21	12
COc1ccc(NC2CC(=O)NC2=O)cc1 (stereo unspecified)	-6
C=CCn1c(SCc2nc3ccccc3c(=O)[nH]2)nnc1-c1cc2cc(Cl)ccc2o1	1
O=S1(=O)CCC(S(=O)(=O)N2CCCCCC2)C1 (stereo unspecified)	-18
Nc1ccccc1NC(=O)c1ccccc1	-2
C=CCn1c(COc2ccc3c(c2)CCCC3)nnc1SCC(=O)Nc1cccc(SC)c1	3
COc1ccc(OCCOC(=O)c2cccc(-n3cnnn3)c2)cc1	-3
